# USP17 block: blocks human USP17 ubiquitin-rhodamine cleavage; AID 1645855; inhibition, % at 50 µM; 47,000 compounds, 6.5% hits; A8MUK1; purified USP17, Ub-rhodamine cleavage fluorescence, 3 h
# USP30 inh: human USP30 deubiquitinase inhibition; Q70CQ3; purified USP30, Ub-rhodamine cleavage fluorescence; inhibition, % at 25 µM; 47,000 compounds, 5.3% hits; AID 1645860
# USP28 block: human USP28 deubiquitinase inhibition. 47,000 compounds, 3% hits. purified USP28, Ub-rhodamine cleavage fluorescence, 30 min. inhibition, % at 25 µM. AID 1645857
# Target sequence (Q96RU2 whole entry, looked up): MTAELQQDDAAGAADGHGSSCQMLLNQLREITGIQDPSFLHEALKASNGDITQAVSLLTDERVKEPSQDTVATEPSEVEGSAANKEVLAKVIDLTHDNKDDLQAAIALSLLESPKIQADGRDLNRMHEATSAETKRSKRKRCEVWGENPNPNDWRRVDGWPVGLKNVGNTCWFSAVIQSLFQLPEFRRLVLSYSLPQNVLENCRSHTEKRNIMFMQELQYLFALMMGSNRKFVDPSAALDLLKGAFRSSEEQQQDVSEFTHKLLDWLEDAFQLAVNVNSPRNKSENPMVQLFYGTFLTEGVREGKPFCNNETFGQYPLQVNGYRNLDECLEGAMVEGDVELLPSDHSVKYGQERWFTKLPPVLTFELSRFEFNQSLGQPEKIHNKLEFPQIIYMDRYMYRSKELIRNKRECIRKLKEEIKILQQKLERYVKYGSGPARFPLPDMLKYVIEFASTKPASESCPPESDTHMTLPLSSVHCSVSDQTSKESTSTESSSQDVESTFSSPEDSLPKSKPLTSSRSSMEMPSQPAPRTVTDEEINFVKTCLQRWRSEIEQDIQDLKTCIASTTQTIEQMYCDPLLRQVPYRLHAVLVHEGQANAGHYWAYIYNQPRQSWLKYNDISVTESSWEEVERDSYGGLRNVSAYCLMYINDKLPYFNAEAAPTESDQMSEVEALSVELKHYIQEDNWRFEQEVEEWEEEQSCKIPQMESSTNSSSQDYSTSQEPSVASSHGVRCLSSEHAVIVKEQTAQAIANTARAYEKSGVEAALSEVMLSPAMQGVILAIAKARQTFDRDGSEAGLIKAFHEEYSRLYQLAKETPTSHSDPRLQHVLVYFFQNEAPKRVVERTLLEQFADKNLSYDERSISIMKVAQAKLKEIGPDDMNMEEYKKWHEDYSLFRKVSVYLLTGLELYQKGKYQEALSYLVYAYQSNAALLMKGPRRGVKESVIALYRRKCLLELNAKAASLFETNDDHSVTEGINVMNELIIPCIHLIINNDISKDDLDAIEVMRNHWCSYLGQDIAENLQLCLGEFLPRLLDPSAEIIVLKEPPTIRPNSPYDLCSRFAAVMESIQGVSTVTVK
# Numbers without * were called inactive; i = inactive; / = not tested or not shown. Sampled rows, rich in hits. Any-hit rate of the full collection: about 11%. Cut-off read from the data, not from the text of the source: active = inhibition above about 30%; inactive = the rest.
SMILES,USP17 block,USP30 inh,USP28 block
CC(C)N(C)Cc1nnn2c1CN(Cc1cccnc1)CCC2,8,10,-2
Cc1cc(C(=O)N2CCC(C(=O)Nc3ccc4c(c3)OCO4)CC2)c2ccccc2n1,10,-21,-13
Cc1cc(N2CCN(c3ncccn3)CC2)nc2ccc(NC(=O)C3CC3)cc12,24,7,30
COc1cccc(-c2c(NC(=O)c3ccccc3C)n(C)c3ccccc3c2=O)c1,7,8,8
CCc1c(C2CCN(C(=O)NCc3ccccc3)CC2)noc1N,-2,-13,6
CCN1CC[C@@]2(C(=O)Nc3ccccc3)CCN(C(=O)C(C)C)CC[C@@H]12,-2,-20,0
Nc1cc(C2CCN(S(=O)(=O)c3ccc4c(c3)CCCC4)CC2)no1,16,48*,10
COc1ccc(COC(=O)C2=C(C)NC(=O)CC2c2ccccc2OC)cc1 (configuration not stated),5,3,23
Cc1ccccc1CNC(=O)CCc1ccc2nc(NC(=O)C(C)C)sc2c1,21,8,-4
CC1=NS(=O)(=O)c2cccnc2N1c1cccc(C(C)C)c1,0,-11,-3
COc1ccc([C@H]2C[C@@H](O)[C@@H](O)[C@@H]2NC(=O)c2cc(C)on2)cc1,9,35*,1
O=C(COC(=O)c1ccc2ccccc2n1)Nc1ccc(F)cc1,-173,-427,-121
Cc1nc(C)c(C(=O)Nc2nc3ccccc3[nH]2)s1,3,/,/
Cc1ccc(Cn2c(=O)c(C#N)c3n(c2=O)CCC3)cc1,0,-46,-5
O=C1NC2(COC3(CCN(Cc4cccc(Cl)c4)CC3)C2)Nc2ccccc21 (configuration not stated),-119,-213,-51
O=C(NCc1cccc(Br)c1)c1cc2ccccn2n1,15,25,30*
Cc1cc(N2CCC(C)CC2)nc2ccc(NC(=O)C3CC3)cc12,-14,-5,21
CC(C)c1ccc(OCC(=O)NCC2(N3CCN(C)CC3)CCCCC2)cc1,-2,30*,16
O=C(NCCOc1ccccc1)c1nc(-n2cnnc2)ccc1Br,-2,18,1
COc1ccc(-c2cc(C(=O)OCC(=O)Nc3cc(C)on3)c3ccccc3n2)cc1OC,30*,-222,-62
COc1ccc2c(CNCc3ccc4c(c3)OCO4)c(C(=O)O)n(C)c2c1,6,8,3
O=C(c1ccc(N2CCCS2(=O)=O)cc1)N1CC=C(c2ccccc2)CC1,0,-4,2
Nc1c(-c2ccncc2)nsc1C(=O)N1CCN(c2ccccc2)CC1,-16,1,-3
CC(Cc1ccccc1)Nc1ncc2c([nH]c3ccccc32)c1C#N (configuration not stated),17,i,-138
COc1ccc(NC(=O)COC(=O)Cn2cnc3ccccc32)cc1Cl,-10,-4,25
SMILES,USP17 block,USP30 inh,USP28 block
CCC(=O)N1CCCc2ccc(NC(=O)c3cccc(OC)c3)cc21,-6,-6,37*
COc1ccc(N(CC(=O)Nc2cccnc2)S(C)(=O)=O)cc1Cl,-8,-18,-11
O=C(C1CCCCC1)N1CCC[C@@H]1Cn1nnc(-c2cccnc2)n1,17,19,20
CCOCc1ccc(C(=O)N[C@H](C)c2nc3cc(-c4ccc(OC)cc4)ncn3n2)cc1,13,41*,22
CC1CCN(c2ccc3nnc(CCC(=O)N4CCCC4)n3n2)CC1,6,13,5
CCOC(=O)c1cn(C2CC2)c2cc(N3CCNCC3)c([N+](=O)[O-])cc2c1=O,-7,58*,36*
O=c1[nH]c(-c2ccccn2)nc2c1CN(Cc1ccccn1)CC2,-130,-349,-92
OCc1cc2c([nH]c3ccccc32)c([C@H](CO)O[C@@H]2O[C@H](CO)[C@@H](O)[C@H](O)[C@H]2O)n1,-12,-3,-2
O=C(Cn1c(=O)n(CCCC(=O)NC2CCN(Cc3ccccc3)CC2)c(=O)c2ccccc21)Nc1cccc(Cl)c1,27,-36,-11
Cc1ccc(-c2noc(-c3sc(NC(=O)C(C)(C)C)nc3C)n2)cc1,6,9,3
Cc1nn(-c2ccccc2)c2nc(C3CCN(C(=O)c4n[nH]c5c4CCC5)CC3)ccc12,15,38*,10
O=C(Cc1cc(-c2ccc(F)cc2)on1)NCc1ccccc1,60*,0,-4
CC(c1ccccc1)n1c(COc2ccccc2)nc2ccccc21 (configuration not stated),3,19,8
Cc1cc(NC(=O)Cn2c(=O)n(Cc3ccco3)c(=O)c3ccc(C(=O)NCCc4ccccc4)cc32)n[nH]1,82*,74*,84*
O=S(=O)(c1ccccc1)N1CCC2(CN(Cc3cccc(F)c3)C2)C1,-11,2,-1
NS(=O)(=O)c1cccc(NC(=O)/C=C/c2cn(-c3ccccc3)nc2-c2cccc([N+](=O)[O-])c2)c1,4,34*,23
O=C(c1ccc(Cn2c(=O)[nH]c3ccccc3c2=O)cc1)N1CCN(Cc2ccc3c(c2)OCO3)CC1,33*,25,18
Cc1ccc(C)c(NC(=O)Cn2c(C)cc(-c3nnc(C)o3)c2C)c1,10,26,-12
COc1ccccc1C(=O)N[C@@H]1C[C@H]2Oc3ccccc3N[C@H]2[C@@H]1O,-12,-10,-17
CC1=NS(=O)(=O)N(Cc2ccccc2)C=C1C(=O)Nc1ccc(C)cc1,-119,i,-197
CCCN1CCN(C(=O)c2cn3nc(OCC)ccc3n2)CC1,2,-11,-11
O=C(Nc1cccc(Oc2ccccc2)c1)c1ccc2nc[nH]c2c1,-1,-9,34*
COc1ccc(NS(=O)(=O)c2cc(NC(=O)/C=C/c3ccco3)ccc2N2CCCC2)cc1,75*,55*,57*
O=C(Nc1ccc(F)cc1)c1cn(-c2cc(N3CCCC3)ncn2)cn1,-80,-429,-204
Cc1ccc(NC(=O)Cn2cc(S(=O)(=O)N3CCOCC3)ccc2=O)cc1,3,13,-4
SMILES,USP17 block,USP30 inh,USP28 block
Cc1cc(/C=C2/C(=N)N3C(c4ccccc4)=CSC3=NC2=O)c(C)n1-c1ccc2ccccc2c1,-188,i,-259
C=Cc1ccc(Cn2c(C(=O)O)c(CNC3CCN(C(=O)OCC)CC3)c3ccccc32)cc1,/,-20,-8
COc1ccc(CCNC(=O)c2cnc3c(-c4cccc(C)c4)c(C)nn3c2C)cc1OC,0,-17,39*
O=C1Oc2nc3ccccc3cc2CN1Cc1ccco1,52*,17,16
Cc1ccc(S(=O)(=O)CCc2noc(C(=O)NC3CCCCCC3)n2)cc1,6,12,-6
Cn1cccc1C(=O)Nc1cnn(-c2ncc(N3CCCCC3)cn2)c1,-32,-80,-34
COc1ccc(Cl)cc1C(=O)Nc1ccc2c(c1)N(C(=O)c1ccco1)CCC2,0,9,10
FC(F)(F)Oc1ccc(-c2cnc(NCc3ccc(Cl)cc3)nc2)cc1,25,34*,20
Cc1cc(N2CCCC2c2cnc(-c3ncc[nH]3)cn2)ncn1 (configuration not stated),8,9,14
